G9a inh: G9a (human) methyltransferase inhibition | Q96KQ7 | G9a H3K9 monomethylation, AlphaScreen, 2 h | Potency, µM (top dose mostly 102 µM), inactives show at the highest dose activity, negative = inhibition, most hits filed as inhibitors | 8.8% of 350,000 active; further: potency means the concentration at half of the fitted maximal effect; on the % scale 0 is the no-effect control and ±100 the full control effect; nearly all actives have a fitted effect of over 75% in size
Target sequence (Q96KQ7 913-1193 limits assumed): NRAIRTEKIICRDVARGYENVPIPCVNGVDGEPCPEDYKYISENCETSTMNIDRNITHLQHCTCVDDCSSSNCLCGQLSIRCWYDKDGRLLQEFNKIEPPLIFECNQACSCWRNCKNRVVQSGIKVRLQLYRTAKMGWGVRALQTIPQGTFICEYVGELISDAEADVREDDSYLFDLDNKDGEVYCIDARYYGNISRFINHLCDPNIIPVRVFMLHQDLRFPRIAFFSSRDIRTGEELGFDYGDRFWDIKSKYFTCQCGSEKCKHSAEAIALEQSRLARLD
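Readings reflect AlphaScreen signal from monomethyl-H3K9 antibody detection. HMT at 20 nM; substrate b-H3K9 500 nM; cofactor SAM 20 uM; 2 h RT reaction; compounds tested as titrations in qHTS with 15 min preincubation.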
JMJD2A Tudor: JMJD2A Tudor domain (human) inhibition; O75164; AlphaScreen JMJD2A-Tudor / H3K4me3 peptide binding; Potency, µM (highest dose often 114 µM), for inactives: at the highest dose activity change, negative = inhibition, hits mostly inhibitors; 4.4% of 390,000 active; further: potency means the concentration at half of the fitted maximal effect; on the % scale 0 is the no-effect control and ±100 the full control effect; nearly all actives have a fitted effect of over 50% in size
Six1-Eya2 inh: Six1/Eya2 interaction inhibition | Q15475+O00167 | AlphaScreen GST-Six1/His-Eya2 binding, biochemical; stronger effect = lower value | activity change, % (test concentration not listed) | 0.56% of 360,000 active; in the data active means activity change below about -65%; inconclusive means mostly about -30% to -63%; further: on the % scale 0 is the no-effect control and ±100 the full control effect
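AlphaScreen with GST-Six1 and His-Eya2 (5X mix: 250 nM and 500 nM), glutathione donor and nickel acceptor beads; buffer 50 mM Tris pH 8.0, 300 mM NaCl, 1 mM TCEP; 1 h at 37 C in the dark.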
CtBP-E1A blk: blocks the CtBP interaction with E1A. 0.49% of 340,000 active. AlphaScreen GST-E1A/His-CtBP binding, 1536-well; stronger effect = lower value. activity change, % (concentration not given with the values); in the data active means activity change below about -65%; inconclusive means mostly about -30% to -63%; further: on the % scale 0 is the no-effect control and ±100 the full control effect
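In 5 uL wells, 23 nL compound meets equimolar GST-E1A and His-CtBP (5X stock 125 nM each) for 2 h, 37 °C. Beads (5X, 50 ug/mL) then 1 h, 37 °C, dark.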
HP1b chromo inh: HP1-beta chromodomain-methylated histone interaction inhibition; Potency, µM (highest dose often 114 µM), inactives show at the highest dose activity change, negative = inhibition, most hits filed as inhibitors; AID 540317; P83916; 0.56% of 390,000 active; AlphaScreen HP1-beta / biotin-H3K9me3 peptide binding; further: potency means the concentration at half of the fitted maximal effect; nearly all actives have a fitted effect of over 70% in size
Target sequence (P83916 whole entry, looked up): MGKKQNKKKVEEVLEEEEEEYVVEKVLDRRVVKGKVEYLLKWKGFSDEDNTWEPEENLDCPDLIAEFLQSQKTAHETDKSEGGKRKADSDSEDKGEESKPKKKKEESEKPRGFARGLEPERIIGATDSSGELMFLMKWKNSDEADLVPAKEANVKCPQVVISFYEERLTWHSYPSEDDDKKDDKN
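AlphaScreen: HP1-beta (50 nM) preformed 30 min with biotin-H3(1-18)K9me3 peptide (50 nM) in PBS pH 7.4, 0.01% Tween-20. Compound added for 30 min at RT, then streptavidin donor/nickel chelate acceptor beads (10 ug/mL) for 30 min.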
BAZ2B block: blocks human BAZ2B. AID 504333. Q9UIF8. Potency, µM (highest dose often 114 µM), for the others: top-dose activity change, negative = inhibition, usual class: inhibitors. 4.4% of 360,000 active. AlphaScreen BAZ2B-H3K14Ac peptide displacement; further: potency means the concentration at half of the fitted maximal effect; on the % scale 0 is the no-effect control and ±100 the full control effect; nearly all actives have a fitted effect of over 60% in size
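AlphaScreen luminescence quantifies BAZ2B engagement of H3K14Ac peptide; the protein and biotinylated peptide are both at 50 nM final, buffer PBS pH 7.4 with 0.01% Tween-20, all steps at room temperature.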
Numbers without * were called inactive; ? = inconclusive; . = not tested or not shown; ! = repeats disagree; [ ] = another dose, or the depositor's remark. Most compounds without a hit are left out; they make up all but 10% or so of the library. Unless noted, the call rests on the fitted dose curve; in most records, active means well fitted inhibition curve with a large enough effect; inconclusive means small, poorly fitted or top-dose-only effect; inactive means no such curve, though single readings can be large or run the other way.

SMILES | G9a inh | JMJD2A Tudor | Six1-Eya2 inh | CtBP-E1A blk | HP1b chromo inh | BAZ2B block
CCCN1C(=O)c2ccc(C(=O)Nc3ccccc3C(=O)O)cc2C1=O | 8% | -25% | -7 | -16 | 47% | -13%
COC1=C(OC)C(=O)C(Sc2ccc3ccccc3c2)=CC1=O | . | 3.5µM* | -16 | -7 | 4.5µM* | .
O=C(N/N=C/c1cccn1-c1ccc(O)cc1)c1cccc2ccccc12 | 62% | -22% | -2 | -5 | 33% | -23%
CCC(=O)N1CCC1(C)C(=O)Nc1cccc2cccnc12 (centres undefined) | . | . | 9 | 8 | . | .
CCOC(=O)c1ccc2c(c1)C1C=CCC1C(C(=O)OCC)N2 (centres undefined) | 11µM* | ? | -19 | -6 | -7% | 45µM*
Cc1nc(NCCN2CCOCC2)c2oc3ccccc3c2n1 | 3%[59 µM] | 4% | -3 | 1 | 33% | .
O=C(Cn1c(=O)c2cccn2c2ccc(F)cc21)NCCCN1CCN(c2ccccc2F)CC1 | 45µM* | -20% | -1 | -5 | 25% | -31%
CCOC(=O)c1c(S(=O)(=O)NCC(=O)Nc2ccc(F)cc2C)c(C)n(C)c1C | -2%[59 µM] | -4% | . | . | 22% | 0%
CC(=O)NCc1ccc(C(=O)COC(=O)COc2ccc(Cl)c(C)c2)s1 | . | -21% | -1 | -17 | 30% | .
Cc1ccc(NC(=O)Cn2c(=O)oc3cc(S(=O)(=O)NCc4ccccc4)ccc32)cc1 | 7%[59 µM] | -2% | . | . | 58% | -1%
COc1cc(CNc2ncnc3c2ncn3[C@H]2CN(CCN3CCOCC3)C[C@@H](CO)O2)cc(OC)c1OC | . | . | 2 | 12 | . | .
Cc1ccc(-c2csc(Nc3ccccn3)n2)cc1 | ? | -22% | -11 | -5 | 21% | ?
O=[N+]([O-])c1ccc(NC2CCN(Cc3ccccc3)CC2)c([N+](=O)[O-])c1 | ? | -72% | ? | . | ? | ?
CCCC(=O)n1nc(-c2ccco2)nc1NCc1ccccc1Cl | 2%[59 µM] | -4% | . | . | 45% | 1%
CCCSC1=C(C#N)C(c2ccc(O)c(OC)c2)CC(=O)N1 (centres undefined) | 50µM* | -6% | -5 | -1 | 35% | 10%
COc1ccc(Cn2ncc3c4sc(C)cc4n(C)c3c2=O)cc1F | . | -3% | . | . | . | .
COC(=O)C1CCN(C(=O)COC(=O)c2cc(-c3cccs3)nn2-c2ccccc2)CC1 | -10%[2.33 µM] | -13% | -8 | -3 | 22% | 4%
Cc1cc(=O)oc2c(C)c(OCC(=O)N3CCC(C(=O)O)CC3)ccc12 | . | -5% | -2 | 0 | 39% | 4%
CC1CCCC(C)N1C(=O)COC(=O)CCC1CCCC1 (centres undefined) | 10% | -10% | 1 | 1 | 1% | -3%
Cn1c2ccccc2c2nnc(SCC(=O)Nc3cccc(O)c3)nc21 | 71µM* | -10% | -2 | . | 16% | -33%
COC(=O)C(CC(=O)c1ccc(Br)cc1)n1ccnc1 (centres undefined) | ? | . | . | . | . | 50µM*
CCCS(=O)(=O)Nc1ccc(N2CCCCC2)c(S(=O)(=O)Nc2ccccc2OC)c1 | 11µM* | -26% | -11 | -1 | -24% | -31%
O=c1nc2cccc3c2=c(/c1=C(\O)c1ccccc1)c1ccccc1c3=O | ? | -30% | -25 | -9 | 36% | 89µM*
CCOC(=O)CNC1CC(=O)N(c2ccc(Br)cc2)C1=O (centres undefined) | 10µM* | -10% | 5 | -3 | 47% | -13%
Cc1cc(=O)oc2cc(OCC(=O)Nc3nnc(C(C)C)s3)ccc12 | 45µM* | -15% | -2 | 5 | 16% | -9%
SMILES | G9a inh | JMJD2A Tudor | Six1-Eya2 inh | CtBP-E1A blk | HP1b chromo inh | BAZ2B block
S=c1nc(-c2ccccc2Br)[nH][nH]1 | 0.79µM* | 0.79µM* | 2 | 1 | ? | 12%
CCc1ccc2c(CN3CCN(Cc4ccccc4)CC3)cc(=O)oc2c1 | 71µM* | -30% | -1 | -4 | 10% | -19%
COc1ccc(C2C(C(=O)c3ccco3)=C(O)C(=O)N2CCN2CCOCC2)c(OC)c1 (centres undefined) | 35µM* | ? | 2 | 23 | 31% | -32%
COC(=O)c1ccc([C@H]2Nc3ccc(S(=O)(=O)Nc4cccc(C)c4)cc3[C@H]3C=CC[C@H]32)cc1 | 4.5µM* | 35µM* | . | . | -14% | 40µM*
Cn1nc(C(F)(F)F)cc1C(=O)NC1CCCCCC1 | ? | -7% | 2 | 1 | 27% | 9%
COc1ccc(N2CCN(C(=O)c3ccc(N(C)S(=O)(=O)c4ccc(OC)cc4)cc3)CC2)cc1 | . | 18µM* | -26 | -19 | ? | ?
COC(=O)/C(=N/Nc1ccc(C)cc1)N1CCCc2ccccc21 | 45µM* | ? | -20 | -6 | -6% | ?
Cc1ccc(NS(=O)(=O)c2ccc(N3C(=O)CCC3=O)cc2)cc1 | 50µM* | 30% | 0 | -1 | 29% | 0%
CN(C)CCN(C(=O)c1ccc(Br)s1)c1nc2cc3c(cc2s1)OCCO3 | ? | -26% | 3 | -3 | 27% | .
CCOC(=O)c1[nH]c(C)c(/C(O)=C2\C(=O)C(=O)N(CCN(C)C)C2c2ccc(C)o2)c1C (centres undefined) | 40µM* | ? | 0 | 2 | 6% | -35%
COc1ccccc1N1CCN(C(=O)[C@@H]2CCCN2C2=NS(=O)(=O)c3ccccc32)CC1 | . | . | 2 | 7 | . | .
CN1CCN(c2ccc(NC(=O)c3ccc(-c4ccc(Br)cc4)o3)cc2)CC1 | 32µM* | 35µM* | ? | ? | ? | 25µM*
CCC1(CC)C(=O)NC(=O)NC1=S | . | 50µM* | 1 | 13 | 8% | .
COc1ccccc1NC(=O)CN1CC(=O)Nc2ccccc21 | 20µM* | 9% | 1 | 10 | 37% | .
Cc1ccc(C(C)C)c(OCC(=O)Nc2ccccc2N2CCN(C)CC2)c1 | -4%[12.7 µM] | ? | -23 | -22 | -19% | ?
CC(C)Cn1c(SCC(=O)N2CCN(C(=O)c3ccco3)CC2)nc2ccccc2c1=O | ? | -15% | 1 | 5 | 33% | -14%
Cc1ccc(-c2nc3ccccn3c2C=O)cc1 | . | -13% | -3 | . | 14% | -3%
COC(=O)CSc1nnc(COc2cccc3ccccc23)o1 | 16% | -1% | 24 | 7 | 65% | -6%
COc1cc(NC(=O)CC(C)S(=O)(=O)c2ccc3c(c2)CCN3C(C)=O)cc(OC)c1OC (centres undefined) | 11µM* | -8% | . | . | 30% | -10%
CN(CCCc1cnc[nH]1)C(=S)NCCCN(Cc1ccc(Cl)cc1)c1ccc(Br)cn1 | . | 32µM* | . | . | ? | .
COc1cc2[nH]c(Cl)c([N+](=O)[O-])c2cc1OC | ? | ? | -17 | -21 | -18% | 56µM*
CN(C)c1ccc(S(=O)(=O)NCC(=O)OCC(=O)NC(=O)C2CCCCC2)cc1[N+](=O)[O-] | 3%[12.7 µM] | -15% | -4 | 0 | 9% | -7%
Cc1ccc(-c2nc3ccccc3c(=O)n2NC(=O)c2cccs2)cc1 | -14%[59 µM] | ? | 5 | 6 | 29% | 18%
CN1CCN(CCC(=O)N/N=C/c2ccccn2)CC1 | 1.3µM* | 7.9µM* | -1 | -3 | 7% | ?
COc1ccc(NS(=O)(=O)c2ccc3nc(-c4ccccc4)[nH]c3c2)cc1 | 9%[59 µM] | 0% | . | . | 44% | 2%
CSCCC1NC(=O)N(CC(=O)N2CCc3ccccc3C2)C1=O (centres undefined) | 15%[12.7 µM] | -4% | 4 | 2 | 46% | 9%
CCC(C)c1ccc(O)c(N)c1 (centres undefined) | 2.8µM* | ? | 2 | 2 | -16% | -36%

High-throughput results as filed in PubChem BioAssay.
